Assay outcomes from PubChem BioAssay.
mcGAS lum: blocks mouse cGAS activity. Q8C6L5. recombinant cGAS, Kinase-Glo ATP depletion luminescence. inhibition, % at 12.5 µM. 0.15% of 160,000 active;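 note: 0% = negative control wells and 100% = reference inhibitor with no enzyme activity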
Target sequence (Q8C6L5 whole entry, looked up): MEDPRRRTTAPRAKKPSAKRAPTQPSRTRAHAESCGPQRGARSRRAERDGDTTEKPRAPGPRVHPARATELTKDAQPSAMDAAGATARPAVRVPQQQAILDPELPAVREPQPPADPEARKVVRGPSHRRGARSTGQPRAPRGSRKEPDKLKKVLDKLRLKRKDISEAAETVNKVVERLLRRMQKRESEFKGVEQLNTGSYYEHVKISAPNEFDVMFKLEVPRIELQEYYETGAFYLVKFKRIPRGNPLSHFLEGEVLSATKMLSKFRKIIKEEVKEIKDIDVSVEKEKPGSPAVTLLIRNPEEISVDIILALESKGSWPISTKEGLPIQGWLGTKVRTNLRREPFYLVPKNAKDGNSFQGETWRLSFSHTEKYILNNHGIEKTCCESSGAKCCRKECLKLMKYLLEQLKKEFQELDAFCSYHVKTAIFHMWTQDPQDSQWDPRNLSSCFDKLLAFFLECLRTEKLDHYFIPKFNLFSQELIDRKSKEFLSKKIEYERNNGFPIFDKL
NPYLR7 ag: activates Aedes aegypti NPYLR7 receptor | activation, % at 10 µM | 0.15% of 270,000 active | HEK293T NPYLR7/Galpha15, GCaMP6s calcium fluorescence; in the data active = activation above about 40%;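 note: 0% = vehicle and 100% = reference agonist at the receptor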
hcGAS lum: blocks human cGAS activity. Q8N884. recombinant h-cGAS, ATP depletion, Kinase-Glo luminescence. inhibition, % at 12.5 µM. 0.081% of 290,000 active;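 note: 0% = vehicle reaction and 100% = reaction without DNA for no activity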
The depositor's hits bear a star; x = not tested or not shown; ! = not active in a repeat. Rows were chosen to be rich in hits. Some 0.24% of all compounds tested hit in one or more screens of this group. Cut-off read from the data, not from the text of the source, unless noted: active = inhibition above about 40%; inactive = the rest.

SMILES	mcGAS lum	NPYLR7 ag	hcGAS lum
Cc1ccn2c(=O)cc(CSc3nnnn3C3CCCC3)nc2c1	x	0.0	4.6
COc1cc(/C=C2\C(=O)N(c3ccc(Cl)c(C(=O)O)c3)N=C2C)cc([N+](=O)[O-])c1O	26.1	2.5	-2.9
COc1ccc(C2=NN(C(=O)CN3CCOCC3)C(c3nc4ccccc4[nH]3)C2)cc1 (configuration not stated)	0.8	51.6*	7.6
O=C1/C(=C/c2ccco2)Oc2c1ccc(O)c2CN1CCN(CCO)CC1	-8.5	56.4	-1.0
Cc1cc(N)c2ccccc2[n+]1CCCCCCCCCC[n+]1c(C)cc(N)c2ccccc21	-1.8	-3.6	90.9*!
CCn1cc(C(CC(=O)NCc2ccc3c(c2)OCO3)c2cc(OC)cc(OC)c2)c2ccccc21 (configuration not stated)	0.6	2.9	3.0
Cn1c(C(C#N)=Cc2c(F)c(F)c(F)c(F)c2F)nc2ccccc21	x	141.8*	0.4
C=CCOC(CN1CCN(C(=O)Nc2ccccc2C(=O)OC)CC1)c1cccc(OC)c1 (configuration not stated)	-6.3	-4.4	-4.8
CCOC(=O)c1[nH]c2c([N+](=O)[O-])cc(OCC)cc2c1CCN1C(=O)c2ccccc2C1=O	69.5*	-7.3	-1.6
CN(c1ccccc1)S(=O)(=O)c1cccc(NC(=O)CCl)c1	55.2*	11.8	-2.6
CCCCn1c(=O)c2c(nc3n(CC4CCCO4)c(C)cn23)n(C)c1=O (configuration not stated)	x	3.8	-1.7
Cc1cc(C)nc(SCc2cc(=O)c(OC(=O)c3ccccc3Cl)co2)n1	-4.8	-12.9	-7.4
O=C(O)c1cccnc1C(=O)O	-3.7	3.3	53.5*!
O=c1oc2c(CN3CCN(CCO)CC3)c(O)ccc2cc1-c1ccccc1	-8.3	3.6	-7.7
CCCC1CCC(C(=O)Nc2nnc(SCC)s2)CC1 (configuration not stated)	-6.4	54.8*	-2.6
O=c1c2ccccc2oc2ccccc12	-3.6	0.7	-7.8
C[C@@H]1OC(O[C@H]2[C@H](OC(=O)[C@]34CCC(C)(C)CC3C3=CCC5[C@@]6(C)CC[C@H](OC7O[C@@H](C)[C@H](O[C@@H]8OC[C@@H](O)[C@H](O)[C@H]8O)[C@@H](O)[C@H]7O)C(C)(C)C6CC[C@@]5(C)[C@]3(C)CC4O)OC[C@H](O)[C@H]2O)[C@H](O)[C@H](O)[C@H]1O[C@@H]1O[C@H](CO)[C@@H](O)[C@H](O)[C@H]1O (some centres not stated)	x	54.1*	-1.4
O=c1oc2cc(O)ccc2cc1-c1nnc(-c2ccccc2)o1	-5.7	34.8	9.4
CCOC(=O)c1[nH]c2c([N+](=O)[O-])cc(C)cc2c1CCN1C(=O)c2ccccc2C1=O	-7.4	4.5	4.1
COCCN(CC(=O)N(CCc1c[nH]c2ccccc12)Cc1ccc(OC)c(OC)c1)C(=O)Nc1ccc(C#N)cc1	-5.4	x	-2.9
Cn1ccnc1C(NC(=O)Cc1ccc2ccccc2c1)c1ccc(F)cc1 (configuration not stated)	x	1.5	-3.4
CS(=O)(=O)NCc1csc(C2CC2)n1	x	8.1	-4.5
CC[n+]1c(C)cc(Cl)c2ccccc21	-5.4	0.7	-7.5
CC[C@@]1(O)C(=O)OCc2c1cc1n(c2=O)Cc2cc3c(CN(C)C)c(O)ccc3nc2-1	x	88.2*	-3.0
COc1cc(C=C(C#N)S(=O)(=O)c2ccc(Cl)cc2)cc2c1OCCO2	x	0.9	-3.8
SMILES	mcGAS lum	NPYLR7 ag	hcGAS lum
N#Cc1c(N)oc(-c2ccccc2)c1-c1ccccc1	34.2	6.5	49.5*
O=C1CNc2c(c(=O)oc3ccccc23)N1	x	2.1	52.2*
COc1cccc(-n2c(=O)[nH]c3c(C(N)=O)nc(-c4ccccc4O)nc32)c1	x	17.1	-8.9
CCCCS(=O)(=O)N1CCCN(c2nc(CCC(C)C)nc3c2cnn3-c2cccc(Cl)c2)CC1	-3.6	9.5	-1.1
CCCCCCCCCCCCNC(=O)c1c(O)c2ccccc2[nH]c1=O	-3.2	-2.9	44.7*
O=C1c2cccc3c(NCCO)ccc(c23)C(=O)N1CCO	-2.9	107.0*	-3.9
COc1ccc(C=C(C#N)c2nc(-c3ccc(F)cc3)cs2)cc1O	-4.0	14.4	-5.5
O=C1c2cccc3c(NCC(O)CCl)ccc(c23)C(=O)N1c1ccccc1 (configuration not stated)	-4.1	94.2*!	-4.7
O=C(NCc1cccnc1)c1csc(COc2ccc3c(c2)OCO3)n1	-6.6	-4.3	-5.4
CC(=O)c1ccc2c(c1)[C@@H]1C=CC[C@@H]1[C@H](c1cc3c(cc1Br)OCO3)N2	-2.1	11.0	-11.1
O=C1c2ccccc2C(=O)C1c1nccc2ccccc12	x	0.1	-5.0
Cc1nc(-c2ccsc2)sc1C(=O)NCc1ccccc1	-7.4	0.1	-5.0
Cc1cccc(-c2cccc(-c3ccn(C(C)C(=O)Nc4nccs4)n3)c2)n1 (configuration not stated)	-8.9	2.0	-6.8
COc1ccc2nc(/C=C/C(=O)c3ccc(O)cc3)ccc2c1	75.7*	-2.7	-5.8
O=C(C=Cc1ccccc1OC(F)F)c1ccc(F)cc1	43.0*	-2.1	-5.2
CC(C)CN1CC2(CCN(C(=O)C3CCCN(CC(N)=O)C3)CC2)CC1=O (configuration not stated)	-6.2	x	-9.0
Cc1ccc(C)n1-c1sccc1C(=O)O	86.2*	24.7	43.6*
COC(=O)c1ccc(CSc2nc3cc(S(=O)(=O)N4CCCC(C)C4)ccc3n2CC2CCCO2)c(OC)c1 (configuration not stated)	-1.4	25.1	-2.0
O=S(=O)(c1ccsc1)N1CCOC(CCCc2ccccc2)C1 (configuration not stated)	x	3.6	-2.5
O=S1(=O)CCC(=NNc2nc3ccccc3s2)c2cc(F)ccc21	x	5.1	-6.1
CC1(C)CC[C@]2(C)CC[C@]3(C)C(=CCC4[C@@]5(C)CC[C@H](O)C(C)(C)C5CC[C@]43C)C2C1 (some centres not stated)	-3.4	x	-5.2
O=[N+]([O-])c1ccccc1-n1nc2c3nonc3ccc2[n+]1[O-]	-5.7	0.8	-5.2
O=C(NCc1ccccn1)c1ccc(NC(=O)c2ccco2)cc1	x	18.9	-13.9
CCCc1nn2c(N)c(C=C3C=C(Cl)C(=O)C(Cl)=C3)c(=O)nc2s1	52.5*	51.3*	25.2
Cc1nc(N)c(C#N)c(-c2cccs2)c1C	x	0.8	-1.0
SMILES	mcGAS lum	NPYLR7 ag	hcGAS lum
O=C(CNCc1ccco1)N1CC(=O)N(c2cccc(Cl)c2)C1	x	25.2	-0.7
COc1cccc(CNC(=O)c2ccc(-c3cc(-c4cccc(C(F)(F)F)c4)n[nH]3)cc2)c1	103.8*	-6.7	-0.6
CC(NC(=O)c1cnn2c1CCCC2)C1=CCCCC1 (configuration not stated)	-11.9	1.0	-4.1
O=C(/C=C/c1ccccc1)c1ccc(O)cc1O	85.0*	16.9	5.9
CCOc1ccc(CC(=O)Oc2coc(CSc3nc(C)cc(C)n3)cc2=O)cc1	63.4*	-16.5	-0.3
O=C(NCCCN1CCOCC1)c1cc2n(n1)CCN(CC1CC1)C2=O	-7.0	10.2	-7.6
Cc1cc(C(=O)N/N=C\c2ccc(C)o2)c2ccccc2n1	-4.4	12.9	-3.9
O=C(Nc1cccc(-c2nnco2)c1)C1CCCCC1	x	85.8*	-5.6
Cc1cc(C)nc(SCc2cc(=O)c(OC(=O)Cc3ccc([N+](=O)[O-])cc3)co2)n1	8.9	-11.3	-5.8
